Screening results deposited in PubChem by several laboratories.
Only some compounds are listed: those with a hit (about 27% of all), similar ones and a draw of the others.
Cav32 inh – blocks human Cav3.2 T-type calcium channel | O95180 | Cav3.2-expressing cells, Fluo-4 calcium fluorescence FDSS; stronger effect = lower value | B-score at 10 µM | 4% of 100,000 active;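 active means single-dose well whose peak fluorescence ratio is a statistical outlier from its plate by either plate-standardised score or position-corrected B-score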
CYP2C19 act – increases human CYP2C19 enzyme activity; 96,000 tested, under 10 active; recombinant CYP2C19, luciferin-H EGE luminescence; stronger effect = higher value; 0 = fully inhibited enzyme, 1 = untreated enzyme; activation factor at 5 µM; P33261; AID 1025;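 active means activation factor of at least 2 at 5 µM in the primary screen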;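 further: 0 = wells with 2.5 mM tranylcypromine and 1 = vehicle-only wells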
Target sequence (P33261 whole entry, looked up): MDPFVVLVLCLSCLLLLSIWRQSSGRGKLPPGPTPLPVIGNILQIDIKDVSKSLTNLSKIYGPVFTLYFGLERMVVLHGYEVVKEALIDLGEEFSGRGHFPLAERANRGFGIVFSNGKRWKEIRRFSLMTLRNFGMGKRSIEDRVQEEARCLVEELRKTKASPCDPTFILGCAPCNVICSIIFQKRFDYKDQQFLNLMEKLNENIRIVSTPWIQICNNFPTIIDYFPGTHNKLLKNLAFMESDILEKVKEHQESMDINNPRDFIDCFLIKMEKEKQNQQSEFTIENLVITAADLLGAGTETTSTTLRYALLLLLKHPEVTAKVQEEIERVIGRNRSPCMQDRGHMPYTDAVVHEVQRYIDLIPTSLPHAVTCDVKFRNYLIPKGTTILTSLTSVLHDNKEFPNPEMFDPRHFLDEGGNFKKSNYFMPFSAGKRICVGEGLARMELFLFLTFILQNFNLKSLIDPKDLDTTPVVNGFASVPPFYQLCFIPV
CYP2C19 inhib – human CYP2C19 inhibition; P33261; AID 778; CYP2C19 Supersomes, luciferin-H EGE luminescence, 30 min; inhibition, % at 5 µM; 21% of 96,000 active;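 active means CYP2C19 inhibition above a set limit at 5 µM in the primary screen, cut at about 50% in these data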;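 further: plate controls were negative control wells for no effect and 2.5 mM tranylcypromine positive control for full effect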
CYP2C9 inh – blocks human cytochrome P450 2C9; 20% of 96,000 active; CYP2C9 Supersomes, luciferin-H conversion, luminescence; P11712; inhibition, % at 5 µM;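 active means blocking of liver enzyme CYP2C9 beyond about 50% at 5 µM, limit read from the data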
CYP2C9 act – activators of human CYP2C9; P11712; recombinant CYP2C9, luciferin-H conversion, luminescence; stronger effect = higher value; factor 1 = untreated enzyme, 0 = blocked; activation factor at 5 µM; 1.4% of 96,000 active; AID 1024;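 active means activation factor of 2 or more for CYP2C9 at a 5 µM dose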;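 further: 0 = sulfaphenazole-blocked wells and 1 = vehicle-only wells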
* marks the source's active call; other numbers are inactive results; . = no result given.

SMILES	Cav32 inh	CYP2C19 act	CYP2C19 inhib	CYP2C9 inh	CYP2C9 act
CCOC(=O)C1CCN(C(=O)c2sc3nc(-c4ccc(F)cc4)cn3c2C)CC1	.	0.8	19.6	33.9	0.7
COc1ccc2nc3c(cc2c1)c(NC(=O)c1cccs1)nn3CC(C)C	.	0.2	77.6*	93.4*	0.1
COc1ccc2[nH]c(C)c(C(=O)CN3CCN(C/C=C/c4ccccc4)CC3)c2c1	-1.63	0.9	11.2	54.2*	0.5
Cc1nc(N)c(C#N)c(-c2ccccc2)c1C	-0.247	0.8	16.6	21.8	0.8
OCC1(c2cc(C(F)(F)F)n[nH]2)CCCCC1	0.485	0.8	21.8	21.5	0.8
C(=N\n1cnnc1)/c1ccc(OCc2cccc3ccccc23)cc1	-0.729	0.6	37.5	80.8*	0.2
O=C1c2ccccc2C(=O)N1CSc1nnc2c3ccccc3n(CCc3ccccc3)c2n1	0.0109	0.7	31.1	40.1	0.6
Cc1cc(C(=O)CSc2nnnn2-c2ccccc2)c(C)n1CCc1ccccc1	-3.24	0.5	50.5*	-5.5	1.1
CCOC(=O)C1CCCN(C(=O)c2ccccc2SCCOC)C1 (stereo unspecified)	1.12	0.4	61.3*	67.8*	0.3
CCN1C(=O)N[C@@H](CCc2ccccc2)[C@@H](C(=O)OC)[C@H]1C	-2.55	.	.	.	.
CCOC(=O)N1CCN(C(=O)CCCn2c(=S)[nH]c3ccc(Br)cc3c2=O)CC1	2.37	0.3	73.2*	69.1*	0.3
CCOc1ccc(-c2nnn(CC(=O)Nc3cccc(OC)c3)n2)cc1OCC	-0.0198	0.5	45.9	19.6	0.8
Cc1cc(C)c(C#N)c(SCC(=O)c2cc(C)n(CCc3ccccc3)c2C)n1	-3.93	0.2	82.3*	84.8*	0.2
CCOC(=O)c1c(C)nc2sc3c(=O)n(-c4ccc(C(C)=O)cc4)nnc3c2c1-c1ccc(OC)cc1	-0.694	0.4	59.1*	48.5	0.5
O=C(N/N=C/c1ccc(N2CCOCC2)o1)c1cccc(F)c1	1.41	.	.	.	.
O=C(NC1CCCCC1)c1cc(-c2ccco2)on1	.	1	-0.1	-176.4	2.8*
COc1cc(CNc2ccc(N3CCOCC3)c(C(=O)O)c2)ccc1OCC(N)=O	-0.391	1.1	-13.1	-10.6	1.1
COC(=O)Cc1ccc(NC(=O)c2ccc(C)c(C)c2)cc1	0.502	0.9	7.1	-62.2	1.6
CSc1cccc(NC(=O)c2ccc(Cl)nc2)c1	0.644	0.8	17.2	-3.4	1
CCCC1C2C(=O)N(c3ccccc3OC)C(=O)C2ON1c1ccccc1 (stereo unspecified)	0.0435	0.1	94.8*	69.8*	0.3
Cc1onc(-c2c(F)cccc2Cl)c1C(=O)N1C=CC(C(F)(F)Cl)=NCC1	0.0335	0.4	57.6*	29.3	0.7
CCCCn1c(N)c(N(CCC(C)C)C(=O)CSc2nnc(C)s2)c(=O)[nH]c1=O	-0.105	0.8	15.9	3.7	1
CCCCCC/C(=N/O)c1ccccn1	-2.86	0.8	19.7	28.1	0.7
O=C(NCCCNC(=O)c1cccs1)c1cccs1	-0.00725	0.7	27.4	42.0	0.6
COc1cccc(C(=O)CN2C3=NCCCN3c3ccccc32)c1	-0.555	0.9	10.4	0.8	1
SMILES	Cav32 inh	CYP2C19 act	CYP2C19 inhib	CYP2C9 inh	CYP2C9 act
COc1ccc(/C=C\C(=O)c2c(O)ccc3c(C)cc(=O)oc23)cc1OC	1.93	0.3	67.8*	-19.7	1.2
CCC(CC)C(=O)Nc1cccc(C(=O)NCCc2ccc(S(N)(=O)=O)cc2)c1	0.269	0.2	78.2*	90.2*	0.1
CC[C@@]1(O)C(=O)OCc2c1cc1n(c2=O)Cc2cc3c(CN(C)C)c(O)ccc3nc2-1	-6.28*	.	.	.	.
O=C1CC(c2ccccc2)=Nc2ccccc2N1	0.553	0.8	18.6	2.3	1
CCC(C)OC(=O)c1[nH]c2c(c1C)C(=O)CC(c1ccc(N(C)C)cc1)C2 (stereo unspecified)	-2.17	0.3	67.9*	53.4*	0.5
O=C(COC(=O)Cc1cccs1)Nc1ccccc1	0.845	0.3	68.6*	28.7	0.7
CC(C)(C)CC(=O)Nc1nnc(C(F)(F)F)s1	-0.969	.	.	.	.
C=CCNC(=O)c1sc(=S)n(-c2ccc(C(=O)OCC)cc2)c1N	0.452	0.8	16.4	56.2*	0.4
Cc1ccc(NS(=O)(=O)c2ccc(NC(=O)c3ccc(-c4ccccc4)cc3)cc2)c(C)c1	-0.333	.	.	.	.
O=C1/C(=C\c2cccs2)N=C(c2cccs2)N1Nc1ccccc1	-1.01	0.7	33.9	57.8*	0.4
COc1cccc(C2C(C#N)=C(N)Oc3cc(C)n(Cc4ccco4)c(=O)c32)c1 (stereo unspecified)	0.574	0.5	48.0	30.8	0.7
Cc1ccc(S(=O)(=O)c2c(N)n(NC(=O)c3ccco3)c3nc4ccccc4nc23)cc1	-5.46*	0.6	43.7	8.2	0.9
CC1=C(C(=O)OCc2ccccc2)C(c2ccc(-c3ccccc3)cc2)NC(=O)N1CCCC(=O)O (stereo unspecified)	0.168	.	.	.	.
O=C(O)CC1NC(=O)N(c2ccc(Cl)cc2)C1=O (stereo unspecified)	-1.93	1.1	-10.1	-22.3	1.2
NC1=NC2(CCN(Cc3ccccc3)CC2)n2c(nc3ccccc32)N1	-0.318	0.7	26.2	57.2*	0.4
CCOc1cc(C(=O)CSc2nnc(CNc3ccc(Cl)cc3)o2)ccc1NC(=O)CC	-0.122	0.6	42.4	30.6	0.7
CCCC(c1nnnn1Cc1ccc(OC)cc1)N1CCN(c2ccccc2OC)CC1 (stereo unspecified)	-5.14*	0.6	42.7	48.2	0.5
Cn1nc(C(=O)NCc2ccccc2)c2ccccc2c1=O	1.35	0.4	58.5*	24.0	0.8
COC(=O)c1cc(OC)c(OC)cc1NC(=O)CCC1CCCC1	-1.39	0.9	11.4	-3.9	1
CCC(CO)n1c(SCc2cc(=O)oc3cc(C)ccc23)nc2ccccc2c1=O (stereo unspecified)	-3.48	0	96.9*	98.1*	0
CCNc1nc(N)c(C(=C(C#N)C#N)c2ccccc2)s1	0.0449	0.9	12.7	31.1	0.7
COc1ccc(CNC(=O)c2ccc(S(=O)(=O)N3CCCC3)cc2)cc1OC	.	1	4.1	48.3	0.5
CC(C)(C)c1nnc2sc(SCC(=O)c3ccccc3)nn2c1=O	-0.0205	0.6	36.5	88.4*	0.1
Cc1cc(NC(=O)CSc2nc3c(c(=O)n(C)c(=O)n3C)n2C(C)C)no1	0.12	0.8	20.3	20.5	0.8
CC(C)C[C@H](NC(=O)OC(C)(C)C)C(=O)N/N=C/C1=Cc2ccccc2OC1C (stereo partly specified)	-4.45*	0.9	7.6	41.8	0.6
O=C(NCc1ccc(F)cc1)C(Cc1ccccc1)NS(=O)(=O)c1cccs1 (stereo unspecified)	-0.906	0.1	88.8*	50.5*	0.5
CCC(C)(C)NC(=O)C(c1ccc(OC)cc1)N(CC1CCCO1)C(=O)CCC(=O)Nc1cc(C)on1 (stereo unspecified)	0.0953	.	.	.	.
Cc1ccc(-c2cc(C(=O)Nc3cc(C)ccc3C)[nH]n2)c(O)c1	-0.0375	.	.	.	.
COC(=O)[C@@]1(Cc2ccc(F)cc2)[C@H]2c3cc(C(=O)N(C)C)n(Cc4c(CO)[nH]cc(C)c4=O)c3C[C@H]2CN1C(=O)c1ccccc1	-0.148	.	.	.	.
Cc1nc(S(=O)(=O)c2ccc(Cl)cc2)c(NCc2ccccc2)o1	0.0195	0.6	39.5	2.8	1
